The supplement of paper PMC3334620
Whole data set: some 33,000 sequences, median “E-score (-0.5 to 0.5)” near -0.016, cut for the highest 2% near 0.31. Many of the other results were omitted from the sample, so the highest values are more common in it than they were.

molecular target: Cst6 (UniProt P40535); test: PBM E-score (8-mer binding enrichment) (E-score (-0.5 to 0.5)); higher = stronger / more preferred TF binding; settings: protein concentration: 200 nM; construct: GST-DNA-binding domain
UniProt P40535, sequence (P40535 whole entry, the tested form may be a part): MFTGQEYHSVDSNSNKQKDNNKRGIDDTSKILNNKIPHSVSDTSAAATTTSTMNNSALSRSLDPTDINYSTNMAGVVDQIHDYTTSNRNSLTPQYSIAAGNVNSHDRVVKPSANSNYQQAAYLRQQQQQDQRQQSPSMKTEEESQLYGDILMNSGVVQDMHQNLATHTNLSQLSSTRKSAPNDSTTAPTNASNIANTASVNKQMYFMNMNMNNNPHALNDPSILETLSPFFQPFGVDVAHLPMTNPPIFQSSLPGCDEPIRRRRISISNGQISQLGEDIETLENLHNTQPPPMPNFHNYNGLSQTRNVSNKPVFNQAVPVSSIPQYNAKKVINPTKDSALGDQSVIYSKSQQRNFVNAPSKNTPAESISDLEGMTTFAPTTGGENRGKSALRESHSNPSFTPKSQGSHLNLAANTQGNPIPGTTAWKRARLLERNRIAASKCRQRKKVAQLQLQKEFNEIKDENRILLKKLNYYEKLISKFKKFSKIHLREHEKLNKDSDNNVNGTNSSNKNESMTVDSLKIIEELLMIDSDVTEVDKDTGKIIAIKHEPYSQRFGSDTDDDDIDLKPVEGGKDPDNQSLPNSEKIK
Experimental: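 Universal 'all 10-mer' protein binding microarrays (Agilent AMADID 015681) probed with GST-tagged S. cerevisiae TFs (full-length or DBD) made by in vitro transcription/translation (PURExpress), about 100-200 nM. Bound TF was detected with fluorescent anti-GST. Each ungapped 8-mer (which stands for itself and its reverse complement) is scored by the PBM enrichment score (E-score), a modified Wilcoxon-Mann-Whitney statistic from -0.5 to +0.5, computed with the Universal PBM Analysis Suite. Scale: above 0.35 generally sequence-specific binding.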

Row | Sequence | PBM E-score
1 | GCCGTATA | 0.367
2 | AAAATAAT | 0.302
3 | GTACGGCA | 0.249
4 | AAATTAAT | 0.248
5 | TCATGAGA | 0.214
6 | CATCATGG | 0.249
7 | AAAAGTGG | 0.112
8 | CATATCCC | 0.0321
9 | CCTGGGGA | -0.402
10 | ATAGTGAC | 0.392
11 | CCCATGAC | 0.336
12 | ACTGTCAT | 0.0752
13 | CCCAAAAC | 0.105
14 | CGAAGTTA | 0.11
15 | AATTCGTC | 0.316
16 | ACATATTG | 0.137
17 | AAGCAAAC | 0.0375
18 | TTCCAAAA | 0.0844
19 | AAGGAGGG | -0.0908
20 | AGTGAACG | -0.0226
21 | ATAAGAAT | 0.253
22 | GCGGTGAA | 0.0906
23 | AGACGGCC | -0.214
24 | AATGACGA | 0.451
25 | ATTACATC | 0.433

Row | Sequence | PBM E-score
26 | AGATGATC | 0.0705
27 | CGTGAGAG | -0.269
28 | CGGTCCGC | -0.198
29 | CATCATGA | 0.363
30 | AAACGTCT | 0.14
31 | CTTGAAAA | 0.216
32 | ACCAGGTC | -0.218
33 | CTTGATGA | 0.24
34 | AGGATACC | -0.251
35 | CGTATTGC | 0.0567
36 | CTAGCTAG | -0.074
37 | CGCTTGAC | -0.0844
38 | AAAGATAG | -0.026
39 | CGTCGGAC | -0.178
40 | CAAAAAAA | 0.32
41 | TCATGTCA | 0.382
42 | ATATTTTA | 0.233
43 | AGTCATTC | 0.0571
44 | AACTGCCG | 0.114
45 | CCGCCGTC | 0.206
46 | CCGCGCGG | 0.382
47 | ATGACGGG | 0.258
48 | CATGCGTA | 0.15
49 | TCCCCACA | -0.103
50 | CGCATCCG | -0.0682

Row | Sequence | PBM E-score
51 | ATGATAAA | 0.307
52 | ATAATAAT | 0.238
53 | AAGCTTTC | 0.0818
54 | AATTATGG | 0.0357
55 | CCAGGGCC | -0.39
56 | CAGCTGCC | -0.146
57 | ACGTGACG | 0.451
58 | GAGTCCGA | -0.0585
59 | AGAAATCG | -0.0866
60 | AAAGCCCA | 6e-05
61 | TCACGTCA | 0.49
62 | AAACGTAG | -0.0946
63 | CATCGCAG | -0.135
64 | CCTCATGC | -0.15
65 | AATTATTG | 0.252
66 | CCACGGCA | 0.235
67 | GCGTTATA | 0.0248
68 | CTAGGATA | -0.125
69 | CTACCCCA | -0.16
70 | ACCGTAAC | -0.0255
71 | ATATCAGC | -0.0588
72 | GGTGATGA | 0.362
73 | ATCGATAC | 0.171
74 | AATGAAAG | 0.168
75 | GCCGTGCA | 0.279

Row | Sequence | PBM E-score
76 | AATGATAC | 0.316
77 | ACACCACG | -0.0337
78 | ACTGGTTA | 0.0197
79 | GGTCACAA | -0.0375
80 | AAAATTAC | 0.257
81 | ATTGATAC | 0.154
82 | CTAATGGA | -0.085
83 | ACCGTGCC | 0.0391
84 | ATAAGTAA | 0.164
85 | GAATAAAA | 0.216
86 | AGTGACAA | 0.169
87 | CATTGAGG | -0.0774
88 | CATCATAG | 0.326
89 | GCGCGTCC | -0.198
90 | AGGAGCCT | -0.209
91 | CCATGGCG | 0.102
92 | CGATTACA | 0.13
93 | GCACACTA | -0.138
94 | AAGTAAGT | 0.116
95 | AAAATCTC | 0.0464
96 | CACTTACG | 0.351
97 | AAGCCTGT | -0.0963
98 | CGGGTTCA | -0.134
99 | ATATGATC | 0.234
100 | ACTGGGCA | -0.16

Row | Sequence | PBM E-score
101 | AGAACAAT | 0.25
102 | ACCTGCGA | -0.26
103 | CCTTTTCG | 0.021
104 | CGCATAAG | 0.102
105 | CGTCAACC | 0.377
106 | AAGTCACA | 0.119
107 | TCGTATCA | 0.127
108 | AATATTAC | 0.241
109 | ATTCTGCC | 0.124
110 | CGTAAACA | 0.262
111 | GAATGATA | 0.278
112 | AATATAAG | 0.352
113 | CCTACGTC | 0.305
114 | TAACGTAA | 0.452
115 | CACGCCCA | -0.21
116 | AGTCATGC | -0.0259
117 | CCGGCACA | -0.136
118 | GATGATGA | 0.319
119 | TTATCCAA | 0.162
120 | AATGATTA | 0.344
121 | CAACCTTA | 0.0972
122 | CTCACCTC | 0.0122
123 | ACTTCGTA | -0.0634
124 | ACTCAAGT | -0.053
125 | CCAGAAGG | -0.0896

Row | Sequence | PBM E-score
126 | GTCATGAA | 0.268
127 | TCGAAGCA | -0.0376
128 | GAATTCAC | 0.0689
129 | GGTATGAC | 0.191
130 | AATTAAAA | 0.187
131 | CCGCGTCA | 0.34
132 | ACATCATC | 0.462
133 | ATCTCTCG | -0.0585
134 | ATTACGCA | 0.398
135 | CCGGCATA | -0.15
136 | AAGTAATG | 0.116
137 | AATGACGG | 0.35
138 | AATGACAC | 0.273
139 | GATTACAC | 0.171
140 | ATATATTA | 0.336
141 | ACGTAACC | 0.414
142 | AGCCGACA | -0.162
143 | AATACGCA | 0.124
144 | CTTCCTTC | -0.24
145 | GACACTAC | 0.0584
146 | AGATCATG | 0.137
147 | AGGTAACT | 0.106
148 | TCCCGTCA | 0.0641
149 | AGCACGGC | 0.198
150 | CCCTTCCG | -0.274

Row | Sequence | PBM E-score
151 | CGACGGAA | -0.188
152 | CCACGGCC | -0.0591
153 | ATTACGCC | 0.254
154 | CGATGAAC | -0.0118
155 | AAAGATCT | -0.0274
156 | ATGGCACG | 0.111
157 | TCAATCGA | 0.249
158 | GACGTAGC | 0.166
159 | GCACCAGC | -0.176
160 | GTCATGCA | 0.36
161 | CTCATCCA | 0.0578
162 | CGTCATTA | 0.477
163 | AAGACGTC | 0.28
164 | CCGTCAGC | 0.0302
165 | AGTTGATA | 0.103
166 | GGAAAAGA | 0.0532
167 | CATATATG | 0.341
168 | TCGTCAAA | 0.195
169 | GATGATTA | 0.2
170 | ACGTAGCC | -0.0377
171 | CGTTGTCC | 0.126
172 | AGGCGCCT | 0.207
